# Screening results (PubChem)
# NLRP3 yeast inh = blocks the NALP3 inflammasome reconstituted in yeast; 330,000 compounds, 0.39% hits; inhibition, % at 10 µM; Yeast reconstituted NLRP3/ASC/caspase-1, beta-gal luminescence, 24 h; AID 2825;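 active = inhibition of 50% or more; inactive = inhibition below 50%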;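 also: plate controls were induced DMSO wells for no effect and uninduced yeast grown without galactose for full effect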
# tim23-1 inh = growth inhibitors of tim23-1 mutant yeast. inhibition, % at 20 µM. AID 463212. S. cerevisiae tim23-1 growth, BacTiter-Glo luminescence, 24 h. 330,000 compounds, 1.3% hits;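 active = growth inhibition of the mutant yeast at or above 50%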;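 also: temperature-sensitive mutant grown at 25 °C; plate controls were DMSO-treated mutant yeast for no effect and medium wells lacking yeast for full effect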
# tim10-1 inh = tim10-1 yeast growth inhibition; inhibition, % at 20 µM; S. cerevisiae tim10-1 ts strain growth, BacTiter-Glo, 24 h; 330,000 compounds, 2.2% hits;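 active = inhibition of at least 40%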;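 also: mutant grown at 25 °C; 0% = DMSO wells with yeast and 100% = wells holding no yeast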
# PfHsp90 set2 = reduces growth (ATP signal) of yeast expressing P. falciparum Hsp90; S. cerevisiae expressing PfHsp90, BacTiter-Glo ATP, 48 h; yeast lacking PDR1 and PDR3 efflux regulators; inhibition, % at 9.4 µM; 310,000 compounds, 0.32% hits; AID 504621;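 active = every replicate shows inhibition above about 80%, whatever the replicate mean, limit read from the data; inconclusive = mean inhibition reaches the set limit but some replicate falls short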;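 also: 0% = DMSO neutral controls and 100% = 20 µM radicicol positive controls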
# TIM10 inh = TIM10 yeast growth inhibition; S. cerevisiae TIM10 strain growth, BacTiter-Glo luminescence, 24 h; inhibition, % at 10 µM; 330,000 compounds, 1.4% hits; AID 463195;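 active = inhibition of 40% or more at the single tested concentration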;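 also: wild-type TIM10 isogenic control strain grown at permissive 25 °C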
# SKKanGAS inh = SKKanGAS growth inhibition | inhibition, % at 7.5 µM | S. pyogenes SKKanGAS, kanamycin growth, BacTiter-Glo, 6 h | 300,000 compounds, 1.3% hits;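 active = mean replicate score, as percent of positive control median, at least 50; inconclusive = mean below 50 but one replicate at or above 50; inactive = mean and every replicate below 50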;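 also: strain carries kanamycin resistance gene driven by streptokinase promoter and grows in 40 µg/ml kanamycin; loss of luminescence reflects streptokinase promoter inhibition or plain growth inhibition; 0% = median of DMSO wells and 100% = positive control at its reference dose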
# tim10-1 conf = confirmation of tim10-1 mutant yeast growth inhibitors | shares compounds with tim10-1 inh | S. cerevisiae tim10-1 ts strain growth, BacTiter-Glo, 24 h | inhibition, % at 20 µM | 7,400 compounds, 56% hits | AID 463213;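 active = inhibition of yeast growth at or above a set limit in either of two repeat tests at 20 µM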;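 also: tim10-1 mutant grown at permissive 25 °C to find synthetic lethal compounds; 0% = DMSO yeast wells and 100% = medium wells without yeast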
# TIM10 conf = TIM10 yeast growth inhibition, confirmed. S. cerevisiae tim10 strain growth, BacTiter-Glo luminescence, 24 h. 4,600 compounds, 63% hits. AID 463215. inhibition, % at 10 µM. shares compounds with TIM10 inh;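 active = inhibition of yeast growth at or above a set limit in either of two replicates at 10 µM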;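 also: this counterscreen used the strain with wild-type TIM10; 0% = yeast with DMSO and 100% = medium wells lacking yeast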
# * = called active by the depositor; ? = inconclusive; nt = not tested or not shown. The list is not random: actives were taken first. Their share in the collection is about 4.6%.
SMILES,NLRP3 yeast inh,tim23-1 inh,tim10-1 inh,PfHsp90 set2,TIM10 inh,SKKanGAS inh,tim10-1 conf,TIM10 conf
CCn1cc(/C=C(\NC(=O)c2cc(OC)c(OC)c(OC)c2)C(=O)NCCCN2CCOCC2)c2ccccc21,0,9,20,13,4,10,nt,nt
CCOc1ccc2cc(/C=C/C(=O)c3ccco3)c(Cl)nc2c1,33,49,49*,nt,42*,-2,36*,14
CCn1c(COc2ccc(OC)cc2)nnc1SCc1nc2ccccc2c(=O)[nH]1,14,0,-14,nt,7,11,nt,nt
CCOC(=O)c1c(CSc2ccc(CC)cc2)oc2ccc(O)c(CN(C)C)c12,27,24,49*,15,55*,1,58*,65*
COc1ccc(-c2nc(-c3ccccc3)nc(N3CCN(C)CC3)c2C#N)cc1,33,50,45*,-11,53*,13,22,26
Brc1ccccc1/C=N/Nc1ccc2ccccc2n1,15,26,33,6,29,-10,nt,nt
CC(=O)NC(CCS(C)(=O)=O)C(=O)Nc1cc(Cl)ccc1Cl (stereo not drawn),11,11,8,11,-11,1,nt,nt
Cc1ccc(C(=O)Nc2cccc(C(F)(F)F)c2)cc1NC(=O)c1c[nH]c2cc(C(F)(F)F)ccc2c1=O,3,0,-8,-38,-6,nt,nt,nt
CCN(CC)c1ccc(/C=N/NC(=S)NCc2ccc(OC)cc2)cc1,17,12,45*,0,45*,8,27,42*
O=C(COC(=O)C(O)c1ccccc1)NC12CC3CC(CC(C3)C1)C2 (stereo not drawn),14,16,13,-20,6,-13,nt,nt
CC[C@]1(c2ccccc2C)ON(c2ccccc2C(F)(F)F)C1=O,10,12,-51,12,-5,nt,nt,nt
CN1/C(=C\C(=S)NC(=O)c2ccc([N+](=O)[O-])cc2)C(C)(C)c2ccccc21,23,-3,12,3,9,4,nt,nt
Cc1ccccc1-c1cc(-c2ccccc2O)n[nH]1,7,44,45*,-7,65*,55*,14,6
CCOc1ccccc1NC(=O)NNS(=O)(=O)c1cc(C)ccc1C,18,16,11,-7,10,-5,nt,nt
C=CCOc1c(Cl)cc(C(=S)N2CCCC2)cc1OCC,42,23,21,nt,-3,5,nt,nt
O=C(CCN1C(=O)C2CCCCC2C1=O)Nc1ccc(F)c(F)c1F (stereo not drawn),13,2,8,22,-3,-3,nt,nt
CCOc1ccccc1N1CCN(CC(=O)NCCc2ccc(S(N)(=O)=O)cc2)CC1,8,16,-8,-5,-21,-2,nt,nt
CCNC(=S)N/N=C(\C)c1ccc2ccccc2c1OC(F)F,28,32,47*,-1,56*,26,-1,41*
O=C(OCCOc1ccccc1)c1n[nH]c2ccccc12,12,12,-9,9,15,-1,nt,nt
CC(C)(C)c1cnnn1-c1ccc(NC(=O)c2ccc3c(c2)OCO3)cc1,5,38,44*,-4,42*,1,26,34*
CCCCNC(=S)NNC(=O)c1cc(-c2cccnc2)nc2ccccc12,16,24,25,-25,22,-2,nt,nt
CC(C)NC(=S)N/N=C/c1ccc(C(C)(C)C)cc1,-15,37,41*,-49,44*,-8,8,45*
CCCCCCC(=O)N(O)C1CC(=O)N(Cc2ccccc2)C1=O (stereo not drawn),13,24,45*,-16,43*,nt,41*,27
O=c1c(Cl)c(N/N=C/c2ccc(Cl)cc2)cnn1-c1ccccc1,28,15,47*,12,46*,23,26,9
COc1cccc(/C=N/NC(=O)c2c(C)nc3ccc(Br)cn23)c1O,22,11,41*,7,45*,66*,19,61*
SMILES,NLRP3 yeast inh,tim23-1 inh,tim10-1 inh,PfHsp90 set2,TIM10 inh,SKKanGAS inh,tim10-1 conf,TIM10 conf
CSc1nc2ccc(NC(=O)c3ccc(F)c(F)c3)cc2s1,26,-20,-8,25,2,4,nt,nt
Cc1onc(-c2ccccc2Cl)c1C(=O)OCC(=O)N1CCCCC1,10,0,-5,1,3,nt,nt,nt
CC(C)(C)c1ccc(/C=C/C(=O)N2CCN(c3ncccn3)CC2)cc1,22,34,43*,-18,29,9,35*,nt
CC1CCC(NC(=O)Nc2cccs2)CC1 (stereo not drawn),5,37,54*,3,60*,8,73*,46*
O=C(O)c1ccc(/C=C/c2ccc3cccc(O)c3n2)cc1,19,21,18,-31,15,3,nt,nt
COC(=O)/C(=C\c1ccc([N+](=O)[O-])o1)NC(=O)c1ccccc1,-6,6,45*,-1,44*,3,40*,32*
CCOc1ccc(NC(=S)N(Cc2ccc(N(C)C)cc2)Cc2ccco2)cc1,9,38,52*,-3,46*,7,43*,36*
Cc1ccc(-n2c(CNc3cccc(Cl)c3)n[nH]c2=S)cc1,20,20,25,-13,18,0,nt,nt
CC(NC(=O)c1c(F)cccc1Cl)c1ccc(-n2ccnc2)cc1 (stereo not drawn),6,-10,-5,-5,-16,2,nt,nt
O=C(Nc1ccc(Br)cc1)c1cccn1-c1ncc(C(F)(F)F)cc1Cl,17,47,47*,nt,52*,18,43*,43*
C=C(C)CNC(=S)NNC(=O)CCn1c2cc(Cl)ccc2c2ccc(Cl)cc21,20,9,20,-34,3,31,nt,nt
COc1ccc(OC)c(NC(=S)NCCSc2ccc(C)cc2)c1,29,42,44*,-3,33,-4,14,nt
O=C(NC(=S)Nc1ccccc1N1CCOCC1)c1cccc([N+](=O)[O-])c1,16,41,44*,-18,44*,4,35*,43*
CC1CCN(CC(CS(=O)(=O)c2ccc([N+](=O)[O-])cc2)N2CCC(C)CC2)CC1 (stereo not drawn),24,43,45*,15,60*,8,49*,48*
C/C(=N\NC(=O)Cc1ccc(Cl)cc1)c1cccc(NC(=O)c2cccnc2)c1,13,-4,4,4,2,nt,nt,nt
O=C(CN1C(=O)C(=O)N(C2CCCC2)C1=O)Nc1ccc(OC(F)F)cc1,0,-5,5,-5,9,nt,nt,nt
O=C(COc1ccccc1F)Nc1ccc(S(=O)(=O)NCc2ccco2)cc1,-17,28,46*,0,40*,-9,33*,-17
N/C(=N\OC(=O)CCCOc1ccccc1)c1ccccc1,14,41,44*,-2,51*,-1,37*,35*
CN(C)CCCN(C(=O)c1ccc(Cl)s1)c1nc2cc3c(cc2s1)OCO3,22,18,48*,28,42*,3,46*,23
